# Calls of active or inactive are those of the source. Rule for the calls: active = hit-call score of the fitted dose curve at least 0.9, where 1 is the maximum; inactive = score below 0.9.
# Read-out: E-selectin (Homo sapiens) (UniProt P16581)
# Test: BSK_LPS_Eselectin: BioMAP Diversity Plus: LPS Assay for Eselectin Biomarker Activity (AID 2283077)
# Details: primary human HUVEC with PBMC; actives raise or lower the signal
# Method: BSK_LPS is a cell-based, multiplexed-readout assay that uses umbilical vein endothelium and peripheral blood mononuclear cells, a human vascular primary cell co-culture, with measurements taken at 24 hours after chemical dosing in a 96-well plate.BSK_LPS_Eselectin is an assay component measured in the BSK_LPS assay. It measures E-selectin antibody related to regulation of gene expression using ELISA technology.Data from the assay component BSK_LPS_Eselectin was analyzed into 1 assay endpoint. This assay endpoint, BSK_LPS_Eselectin, was analyzed with bidirectional fitting relative to DMSO as the negative control and baseline of activity. Using a type of binding reporter, gain or loss-of-signal activity can be used to understand changes in the signaling as they relate to the gene SELE. Furthermore, this assay endpoint can be referred to as a primary readout, because this assay has produced multiple assay endpoints where this one serves a signaling function. To generalize the intended target to other relatable targets, this assay endpoint is annotated to the cell adhesion molecules intended target family, where the subfamily is selectins.
# The levels of cell surface (or secreted, indicated by the prefix "s") biomarker endpoints were measured by ELISA. Overt cytotoxicity to cells in confluent adherent cultures (all systems other than the BT system) was assessed by measuring total protein levels using sulforhodamine B (SRB) staining in parallel cultures at the time of biomarker measurements, indicated as SRB endpoints. For proliferation assays for adherent cell types, individual cell types are cultured at sub-confluence and relative cell numbers quantified by SRB staining at time points optimized for each system (48 h: 3C and CASM3C systems; 72 h: BT and HDF3CGF systems; 96 h: SAg system). SRB was performed by staining cells with 0.1% SRB after fixation with 10% TCA and reading wells at 560 nm.Viability and proliferation of PBMC (T cells) was quantified by Alamar Blue reduction for the SAg and BT systems. For PBMC viability (referred to as PBMC Cytotoxicity within the assay endpoint names), cells were plated (75,000/well in a 96-well plate) and then chemical samples added for 1 h before addition of activators, SEB and TSST-1 (20 ng/mL final concentration each). Cells were incubated for 90 h. Then, Alamar Blue (20 uL/well) (Invitrogen, Cat DAL1100) was added for 6 h, and the plates were read with a fluorescence microplate reader at 546/580 nm (excitation/emission). For PBMC proliferation, cells were plated and activated as above but incubated for only 16 h prior to addition of Alamar Blue. Plates were read after 6 h.
# E-selectin (Homo sapiens), sequence (P16581 whole entry, looked up): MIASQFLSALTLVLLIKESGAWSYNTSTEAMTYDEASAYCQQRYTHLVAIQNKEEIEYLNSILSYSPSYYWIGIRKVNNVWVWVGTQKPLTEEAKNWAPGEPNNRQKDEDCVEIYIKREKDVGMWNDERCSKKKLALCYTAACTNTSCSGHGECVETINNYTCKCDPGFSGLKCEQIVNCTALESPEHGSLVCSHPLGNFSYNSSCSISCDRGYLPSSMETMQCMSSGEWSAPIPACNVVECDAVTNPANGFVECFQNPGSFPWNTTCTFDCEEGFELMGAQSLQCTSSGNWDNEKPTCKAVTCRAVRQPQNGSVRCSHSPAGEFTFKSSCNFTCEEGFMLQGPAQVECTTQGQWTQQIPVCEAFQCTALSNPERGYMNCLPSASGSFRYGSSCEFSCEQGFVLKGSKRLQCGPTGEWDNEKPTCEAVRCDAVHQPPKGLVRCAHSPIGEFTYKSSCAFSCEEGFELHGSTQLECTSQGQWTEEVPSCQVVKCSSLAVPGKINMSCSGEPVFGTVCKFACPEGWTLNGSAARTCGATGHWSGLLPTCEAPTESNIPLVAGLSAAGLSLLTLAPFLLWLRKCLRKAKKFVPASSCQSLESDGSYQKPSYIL
Structure (SMILES),outcome,AC50
Nc1ccc(N)c([N+](=O)[O-])c1,inactive,
C[C@]12CC[C@@H]3c4ccc(O)cc4CC[C@H]3[C@@H]1CC[C@@H]2O,inactive,
CCCO[Si](OCCC)(OCCC)OCCC,inactive,
CC(=O)CCC=C(C)CCC=C(C)C,inactive,
CC(C)CCCC(C)(C)O,inactive,
C=C(F)C(=O)OC(C(F)(F)F)C(F)(F)F,inactive,
C=C1CC/C=C(\C)CC[C@@H]2[C@@H]1CC2(C)C,,21.2 µM (active)
O=C1OC2(c3ccc(O)cc3Oc3cc(O)ccc32)c2ccccc21,inactive,
CC(=O)OC(C)(C)C1CC=C(C)CC1 (stereo not given),inactive,
CCCCCCCCCC(=O)OCC,inactive,
O=C(O)C(F)(F)C(F)(F)C(F)(F)C(F)(F)C(F)(F)C(F)(F)C(F)(F)C(F)F,inactive,
CC(C)Cc1ccc(C(C)C(=O)O)cc1 (stereo not given),inactive,
c1ccc2c(c1)-c1ccc3ccc4cccc5cc-2c1c3c45,inactive,
CC=CC(=O)C1=C(C)C=CCC1(C)C,inactive,
C=C(C)C(=O)OCCC(F)(F)C(F)(F)C(F)(F)C(F)(F)C(F)(F)C(F)(F)C(F)(F)C(F)(F)F,inactive,
CCCCOCCOCCO,inactive,
c1ccc(Sc2ccccc2)cc1,,33.1 µM (active)
O=S(=O)(O)C(F)(F)C(F)(F)OC(F)(F)C(F)(F)F,inactive,
O=C(c1ccc(OCCN2CCCCC2)cc1)c1c(-c2ccc(O)cc2)sc2cc(O)ccc12,,38.3 µM (active)
CC(=O)OCC=C(C)CCC=C(C)CCC=C(C)C,inactive,

Structure (SMILES),outcome,AC50
CCCCN(CCO)CCO,inactive,
NC(=O)c1c(Cl)cccc1Cl,inactive,
CCOC(=O)CCCCCCCCC(=O)OCC,inactive,
COC(=O)c1ccc(C(=O)OC)cc1,inactive,
CCOC(=O)C=Cc1ccccc1,inactive,
CC1=CC(C)C(C=O)C(C)C1 (stereo not given) (tested in a mixture with another compound),inactive,
CCC(=O)OCC=Cc1ccccc1,inactive,
O=C(O)C(F)(F)OC(F)(F)C(F)(F)OC(F)(F)C(F)(F)C(F)(F)C(F)(F)F,inactive,
C=CC(=O)OCC(CO)(COC(=O)C=C)COC(=O)C=C,,0.311 µM (active)
c1ccc(OCCOc2ccccc2)cc1,inactive,
COc1ccccc1NC(=O)CC(C)=O,inactive,
CC(=O)c1ccc(C)cc1,inactive,
CC1(C)[C@H](C=C(Cl)Cl)[C@H]1C(=O)OCc1cccc(Oc2ccccc2)c1,inactive,
O=S1(=O)CC(Cl)(Cl)C(Cl)(Cl)C1,,1.1 µM (active)
C#C[C@]1(O)CC[C@H]2[C@@H]3CCc4cc(O)ccc4[C@H]3CC[C@@]21C,inactive,
OCCN1CCOCC1,inactive,
CC(C)(CO)CO,inactive,
CCCCCCCCCCCCS,,20 µM (active)
CCCCCCCC1CCCC1=O (stereo not given),inactive,
C=C(C)C(N)=O,inactive,

# From PubChem BioAssay (EPA / NIEHS)
